Measured values as given in PubChem BioAssay (NCATS).
Activity calls are given as the source filed them. A call without a number means that no potency is given here. Calls come from the whole dose curve; as a rule, active = well fitted curve in the direction sought with a large enough effect in the signal ratio, with a control signal flat (not every such curve was filed as active); inconclusive = small, poorly fitted or top-dose-only effect, or effect the other way, or a change in a side signal; inactive = no such curve, though single readings can be large or run the other way; the % refers to the signal ratio.

Molecular target: Estrogen receptor (Homo sapiens) (UniProt P03372)
Assay: qHTS assay for small molecule antagonists of estrogen receptor alpha signaling (AID 588513)
Conditions: ER-alpha-UAS-bla HEK293, beta-lactamase ratio, antagonist mode; series mostly up to 76.9 µM
Source text: NIH Chemical Genomics Center [NCGC]
U.S. Environmental Protection Agency [EPA]
National Institutes of Environmental Health Sciences [NIEHS]
National Toxicology Program [NTP]
Estrogen receptor alpha (ER-alpha) is an important member of nuclear hormone receptors. ER-alpha plays important role in breast cancer as well as in other women's health issues. The majority of breast cancers is estrogen receptor (ER) positive and depends on estrogen for growth. There is also growing concern for some of environmental chemicals which may contribute the increasing the incidence of breast cancer. Therefore, it is important to understand the effect of environmental chemicals in ER-alpha signaling pathway.
NCGC Assay Protocol Summary
Using a beta-lactamase reporter-gene under control of the ER response element, a cell-based assay [ER-alpha-UAS-bla GripTiteTM cell-Based Assay from Invitrogen] was used to measure ER-alpha signaling pathway in antagonist mode. ER-alpha-UAS-bla-GripTite HEK 293 cells were used with assay medium containing 2% charcoal/dextran treated FBS, 0.1 mM NEAA and 1 mM sodium pyruvate. Cells were cultured in this assay medium overnight in the flasks before the assay. The assay was performed in clear bottom black Greiner 1536-well plates. 17-beta-estradiol was used as a positive control in the screen. Library compounds were measured for their ability to inhibit the reporter gene activity. Compounds were screened in a titration series in 1536-well format. […] Data was normalized relative to 17-beta-estradiol control (0.5nM, 100%), and DMSO only wells (basal, 0%). Concentration-response titration points for each compound were fitted to the Hill equation yielding concentrations of half-maximal inhibition (IC50) and maximal response (efficacy) values.
qHTS protocol for ER-alpha beta-lactamase assay in antagonist mode
[Step] [Parameter] [Value] [Description]
1. Reagent; 5 uL; 5000 cells/well
2. Incubation; 37 C for 4 hrs
- Dose response, Start 38uM, 1:2 dilutions with duplicates
- Two columns with 38 and 19uM (final) concentration.
5. Agonist (Stimulator); 1uL; 17-beta-estradiol at 0.5nM (final) concentration
6. Incubation; 37 C for 18 hrs
7. Detection reagent; 1 uL of CCF4-dye
8. Incubation; RT for 2 hrs
9. Detection; Fluorescence; Envision plate reader or Acumen plate reader

Chain of Estrogen receptor (Homo sapiens) (P03372 whole entry, looked up): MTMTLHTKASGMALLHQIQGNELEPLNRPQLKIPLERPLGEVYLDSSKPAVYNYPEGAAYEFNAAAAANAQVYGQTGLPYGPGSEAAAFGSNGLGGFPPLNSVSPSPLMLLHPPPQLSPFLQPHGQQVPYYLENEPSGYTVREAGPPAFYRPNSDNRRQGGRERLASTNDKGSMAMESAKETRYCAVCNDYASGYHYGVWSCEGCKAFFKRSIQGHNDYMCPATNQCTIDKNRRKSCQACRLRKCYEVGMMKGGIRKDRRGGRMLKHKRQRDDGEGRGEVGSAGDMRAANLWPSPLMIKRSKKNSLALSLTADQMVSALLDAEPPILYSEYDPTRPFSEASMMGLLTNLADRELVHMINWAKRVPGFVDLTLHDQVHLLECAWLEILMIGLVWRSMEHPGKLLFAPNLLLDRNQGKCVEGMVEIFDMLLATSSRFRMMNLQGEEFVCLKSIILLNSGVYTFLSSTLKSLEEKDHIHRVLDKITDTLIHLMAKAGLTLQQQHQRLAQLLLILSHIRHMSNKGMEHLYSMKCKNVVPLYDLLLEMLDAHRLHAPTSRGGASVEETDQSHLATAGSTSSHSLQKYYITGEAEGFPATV

**Q.** How did the Potency turn out when `O=[N+]([O-])c1c(Cl)c(Cl)c(Cl)c(Cl)c1Cl` was run?
**A.** inactive

**Q.** Which Potency does the source give for `Brc1ccc(Oc2ccc(Br)cc2Br)c(Br)c1` here?
**A.** inactive

**Q.** How did the Potency turn out when `N#CCBr` was run?
**A.** inactive

**Q.** Which Potency does the source give for `CN(C)c1ccc(N)cc1` here?
**A.** 31.6 µM [inconclusive] (active)

**Q.** How did the Potency turn out when `C=CCCC#N` was run?
**A.** inactive

**Q.** Which Potency does the source give for `O=C(O)c1cccc(Cl)c1` here?
**A.** inactive

**Q.** How did the Potency turn out when `CCC(Cl)[N+](=O)[O-]` (stereo not given) was run?
**A.** inactive

**Q.** How did the Potency turn out when `CC(C)(COCC1CO1)COCC1CO1` (stereo not given) was run?
**A.** inactive

**Q.** Which Potency does the source give for `Cc1ccccc1[N+](=O)[O-]` here?
**A.** inactive

**Q.** How did the Potency turn out when `Oc1c(Cl)cccc1Cl` was run?
**A.** inactive

**Q.** Which Potency does the source give for `Cc1cc(C)cc(OP(=O)(Oc2cc(C)cc(C)c2)Oc2cc(C)cc(C)c2)c1` here?
**A.** inactive

**Q.** `CCCCCOC(=O)c1ccccc1C(=O)OCCCCC` was tested. Which Potency did it give?
**A.** inactive

**Q.** `ClC(Cl)(Cl)C(Cl)(Cl)Cl` was tested. Which Potency did it give?
**A.** inactive

**Q.** With `Cc1cccc(C)c1N` as the compound, how does the Potency read?
**A.** inactive

**Q.** For `CCC/C=N/O`, which Potency is on record?
**A.** inactive

**Q.** Which Potency does the source give for `C/C=C/CC#N` here?
**A.** inactive

**Q.** How did the Potency turn out when `Oc1ccc(Cl)c(Cl)c1` was run?
**A.** inactive

**Q.** With `c1ccc2c(c1)-c1cccc3c1c-2cc1ccccc13` as the compound, how does the Potency read?
**A.** inactive

**Q.** Which Potency does the source give for `COc1ccc(C=O)cc1` here?
**A.** inactive

**Q.** For `CCSC(=O)N1CCCCCC1`, which Potency is on record?
**A.** inactive

**Q.** With `Cc1ccc([N+](=O)[O-])cc1` as the compound, how does the Potency read?
**A.** inactive

**Q.** For `Cc1ccc2c(C)cccc2c1`, which Potency is on record?
**A.** inactive

**Q.** How did the Potency turn out when `Cc1ccc2c(c1N)C(=O)c1ccccc1C2=O` was run?
**A.** inactive

**Q.** With `CNC(=O)O/N=C/C(C)(C)S(C)=O` (stereo not given) as the compound, how does the Potency read?
**A.** inactive

**Q.** `O=[N+]([O-])c1ccc2c3c(cccc13)CC2` was tested. Which Potency did it give?
**A.** inactive

**Q.** For `CCCN(CCC)c1c([N+](=O)[O-])cc(C(F)(F)F)cc1[N+](=O)[O-]`, which Potency is on record?
**A.** inactive

**Q.** Which Potency does the source give for `c1ccc(P(c2ccccc2)c2ccccc2)cc1` here?
**A.** inactive

**Q.** For `[O-][Cl+2]([O-])O`, which Potency is on record?
**A.** inactive

**Q.** With `COc1c(C(C)(C)C)cc([N+](=O)[O-])c(C)c1[N+](=O)[O-]` as the compound, how does the Potency read?
**A.** inactive

**Q.** For `O=[N+]([O-])c1ccccc1CCl`, which Potency is on record?
**A.** inactive

**Q.** Which Potency does the source give for `ClC(Cl)C(Cl)Cl` here?
**A.** inactive

**Q.** With `CC(C)OC(=O)Cc1ccccc1` as the compound, how does the Potency read?
**A.** inactive

**Q.** With `OCC(Cl)CCl` (stereo not given) as the compound, how does the Potency read?
**A.** inactive

**Q.** How did the Potency turn out when `Cc1ccc(N)cc1C` was run?
**A.** inactive

**Q.** How did the Potency turn out when `CCBr` was run?
**A.** inactive

**Q.** Which Potency does the source give for `C=CCOCC1CO1` (stereo not given) here?
**A.** inactive

**Q.** With `Cc1cccc(N)c1C` as the compound, how does the Potency read?
**A.** inactive

**Q.** For `CC(C)CON=O`, which Potency is on record?
**A.** inactive

**Q.** For `Clc1ccccc1`, which Potency is on record?
**A.** inactive

**Q.** For `O=C(Cc1ccccc1)OCc1ccccc1`, which Potency is on record?
**A.** inactive
